Potency, activation and viability data for 16 molecules are collected here from PubChem BioAssay (NCATS).

Values joined by “and” are separate entries in the source; they are usually repeats but may differ in a detail not shown here. Identical values can stand only once. Inconclusive results are not listed. A number with no mark means an inactive call. Active and inactive are the calls of the source. Calls come from the whole dose curve; as a rule, active = well fitted curve in the direction sought with a large enough effect; inconclusive = small, poorly fitted or top-dose-only effect, or another doubt; inactive = no such curve, though single readings can be large; an effect the other way counts as inactive or inconclusive.

The target of test [1] is Cellular tumor antigen p53 (Homo sapiens) (UniProt P04637). The experiment in a line: Primary qHTS for small molecule compounds that upregulate eGFP-tagged delta133p53alpha (in N-terminal) cells. (AID 2060322).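 For activation: cells pre-induced with doxycycline then dosed without doxycycline; series mostly up to about 56 µM; 0% = DMSO vehicle and 100% = reference activator.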 Note: nearly all actives have a fitted effect of over 75% in size. Note: potency is the fitted concentration of half-maximal effect. As to conditions: NCI-H358 eGFP-delta133p53alpha fluorescence, 24 h; activation: active compounds read high. The procedure, abridged:
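NCI-H358 cells pre-induced 24 h with 10 ng/ml doxycycline for eGFP-delta133p53alpha, plated dox-free and exposed 24 h at 37C to titrated compounds. Fixed, Hoechst-stained; gated GFP peak intensity by laser scanning cytometry, normalized to DMSO (0%) and 57.5 uM 5-azacytidine (100%).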

Test [2] deals with Aldehyde dehydrogenase, mitochondrial (Homo sapiens) (UniProt P05091). The experiment in a line: qHTS for Inhibitors of the Aldehyde Dehydrogenase Family (ALDH2) Primary screen (AID 2061308).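 Note: plate controls were vehicle for no effect and reference inhibitor for full effect; nearly all actives have a fitted effect of over 55% in size.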
In test [3] the target is Retinaldehyde dehydrogenase 3 (Homo sapiens) (UniProt P47895). The experiment in a line: qHTS for Inhibitors of the Aldehyde Dehydrogenase Family (ALDH1A3) Primary screen (AID 2061315).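 Note: plate controls were DMSO vehicle for no effect and reference inhibitor for full effect.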 Background: In qHTS, concentration-response curves come from the screen itself.
The nature of test [4]: BET inhibitor-based combinations targeting novel dependencies in MECOM-rearranged (r) AML: OCI-AML3 cell line (AID 2202232). Note: potency is the fitted concentration of half-maximal effect; nearly all actives have a fitted effect of over 35% in size. As to conditions: Potency: OCI-AML3 viability. The gist of the method:
(§1)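 A 48 hr incubation preceded viability reading by CellTiter-Glo, with 15 min room-temperature development. Dose series had 11 points; normalization used DMSO and empty wells; AUC was computed and mean-centered per line as Z-AUC.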

Test [5] in a line: BET inhibitor-based combinations targeting novel dependencies in MECOM-rearranged (r) AML: MV-4-11 cell line (AID 2202233). Note: potency is the fitted concentration of half-maximal effect; nearly all actives have a fitted effect of over 45% in size. The gist of the method: (§2)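 Each compound is tested in an 11-point concentration series against 500 seeded cells/well for 48 hr. The luminescent viability signal is normalized to DMSO and blank wells, then reduced to AUC and a cell-line-centred Z-AUC.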
The nature of test [6]: BET inhibitor-based combinations targeting novel dependencies in MECOM-rearranged (r) AML: HNT-34 cell line (AID 2202234). Note: potency is the fitted concentration of half-maximal effect; nearly all actives have a fitted effect of over 35% in size. The gist of the method:
as §2

The nature of test [7]: BET inhibitor-based combinations targeting novel dependencies in MECOM-rearranged (r) AML: UCSD-AML1 cell line (AID 2202235). Note: nearly all actives have a fitted effect of over 40% in size. Note: potency is the fitted concentration of half-maximal effect. The gist of the method: as §2
Test [8] in a line: BET inhibitor-based combinations targeting novel dependencies in MECOM-rearranged (r) AML: AML-191 cell line (AID 2202236; note: nearly all actives have a fitted effect of over 35% in size; note: potency is the fitted concentration of half-maximal effect). The procedure, abridged:
as §1

A short description of test [9]: BET inhibitor-based combinations targeting novel dependencies in MECOM-rearranged (r) AML: AML-194 cell line (AID 2202237; note: nearly all actives have a fitted effect of over 40% in size; note: potency is the fitted concentration of half-maximal effect). The procedure, abridged:
as §1

Test [10] in a line: BET inhibitor-based combinations targeting novel dependencies in MECOM-rearranged (r) AML: SET-2 cell line (AID 2202231).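 Note: plate controls were DMSO treated cells for no effect and wells without cells for full effect; nearly all actives have a fitted effect of over 35% in size.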 As to conditions: SET-2 AML cells viability, CellTiter-Glo luminescence, 48 h; viability: active compounds read low, series mostly up to about 46 µM. The gist of the method: as §1
Background: ATP-based viability assays read luminescence as a measure of living cells.

Cellular tumor antigen p53 (Homo sapiens), sequence (P04637 whole entry, looked up): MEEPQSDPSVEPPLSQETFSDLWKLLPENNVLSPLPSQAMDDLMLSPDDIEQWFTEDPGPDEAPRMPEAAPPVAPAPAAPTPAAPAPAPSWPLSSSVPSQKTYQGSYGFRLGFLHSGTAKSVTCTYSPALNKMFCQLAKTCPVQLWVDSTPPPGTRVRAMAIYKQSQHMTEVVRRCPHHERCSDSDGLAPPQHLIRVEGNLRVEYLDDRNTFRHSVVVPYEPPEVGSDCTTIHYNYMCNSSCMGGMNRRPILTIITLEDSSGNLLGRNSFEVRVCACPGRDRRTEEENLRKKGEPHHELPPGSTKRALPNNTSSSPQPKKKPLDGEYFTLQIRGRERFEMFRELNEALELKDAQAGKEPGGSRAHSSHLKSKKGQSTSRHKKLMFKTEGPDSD

With `Cc1[nH]c(/C=C2\C(=O)Nc3ccc(F)cc32)c(C)c1C(=O)NCCN1CCCC1`, the Potency in [1] was 2.69 µM (active); in test [4], 8.11 µM (active); in test [5], 0.0323 µM (active); in test [6], 3.62 µM (active); in test [7] it was 8.11 µM (active); in test [8], 6.45 µM (active). Besides, the Potency entry in [2] and in [3] was “inactive” each time.

Consider `Nc1nc(Nc2ccc(S(N)(=O)=O)cc2)nn1C(=O)c1c(F)cccc1F`, for which the Potency is 24.3 µM (active) and 9.53 µM (active) in test [1]; 2.95 µM (active) in test [4]; 1.66 µM (active) in test [5]; 2.09 µM (active) in [7]; 2.35 µM (active) in [8]; 3.72 µM (active) in test [9]. The Potency result in test [2] and in test [3] was “inactive” in each case.

`CCc1nc(C(N)=O)c(Nc2ccc(N3CCC(N4CCN(C)CC4)CC3)c(OC)c2)nc1NC1CCOCC1`: the activation in test [1] was -44.7%. Besides, the Potency result in test [2] and in [3] was “inactive” in each case. The Potency in test [4] is 5.9 µM (active); in [5], 0.059 µM (active); in test [6], 1.48 µM (active); in test [7], 2.63 µM (active); in [8], 2.63 µM (active); in test [9], 3.32 µM (active).

Take `CN(C)C/C=C/C(=O)Nc1cccc(C(=O)Nc2cccc(Nc3ncc(Cl)c(-c4c[nH]c5ccccc45)n3)c2)c1`: the Potency is 0.239 µM (active) in [1]; 0.166 µM (active) in test [4]; 0.0033 µM (active) in test [5]; 0.235 µM (active) in test [6]; 0.209 µM (active) in test [7]; 0.468 µM (active) in test [8]. Besides, the Potency in [9] is 0.525 µM (active). The Potency result in test [2] and in test [3] was “inactive” in each case.

For `CC1=C[C@@H]2[C@@H]([C@@H](O)C[C@@]3(C)[C@H]2C[C@@H](C)[C@]3(O)C(=O)CO)[C@@]2(C)Cc3cnn(-c4ccccc4)c3C=C12`, the activation in test [1] is -34.9%. Moreover, the Potency result in [2] and in test [3] was “inactive” each time. The Potency in test [4], in [5] and in test [6] was 18.6 µM (active) in each case.

By viability is commonly meant a read-out of living cells in per cent, often relative to untreated cells. Regarding `c1ccc(-c2oc3ncnc(NC[C@@H]4CCCO4)c3c2-c2ccccc2)cc1`, the activation in [1] was 5.12% and -14.3%. Besides, the Potency result in test [2], in test [3], in [8] and in [9] was “inactive” each time. Moreover, in test [10], the viability is 86.5%.

In the case of `CCCCOC(=O)NS(=O)(=O)c1sc(CC(C)C)cc1-c1ccc(Cn2ccnc2)cc1`, the activation in test [1] was 6.25%. Further, the Potency result in test [2], in [3], in [7] and in test [9] was “inactive” each time. In test [10], the viability was 80.2%.

With `COc1cc(N2CCC(N3CCN(C)CC3)CC2)ccc1Nc1ncc(Cl)c(Nc2ccccc2P(C)(C)=O)n1`, the Potency in test [1] is 3.01 µM (active); in [4], 0.742 µM (active); in [5], 0.0186 µM (active); in test [6], 0.934 µM (active); in test [7], 0.742 µM (active). Further, the Potency entry in test [2] and in [3] was “inactive” each time.

As to `CNC(=O)c1cc(Oc2ccc(NC(=O)Nc3ccc(Cl)c(C(F)(F)F)c3)c(F)c2)ccn1`, the activation in test [1] is 8.41%. The Potency result in test [2] and in test [3] was “inactive” throughout. Further, the Potency in [4] is 2.63 µM (active); in test [5] it was 0.59 µM (active); in [6] it was 10.5 µM (active); in test [8], 9.34 µM (active).

Consider `CN1CCN(C2CCN(C(=O)Nc3cc(Oc4ccc(NC(=O)C5(C(=O)Nc6ccc(F)cc6)CC5)c(F)c4)ccn3)CC2)CC1`, for which the Potency is 26.9 µM (active) in [1]; 23.5 µM (active) in [4]; 0.296 µM (active) in test [5]; 3.72 µM (active) in test [6]; 7.42 µM (active) in test [7]; 18.6 µM (active) in [8]. Besides, the Potency in [9] was 11.8 µM (active). The Potency result in [2] and in test [3] was “inactive” in each case.

Turning to `CS(=O)(=O)CCNCc1ccc(-c2ccc3ncnc(Nc4ccc(OCc5cccc(F)c5)c(Cl)c4)c3c2)o1`, the Potency in test [1] is 26.9 µM (active); in test [4], 23.5 µM (active); in test [5] it was 18.6 µM (active); in test [6], 3.72 µM (active); in [8], 26.3 µM (active). The Potency entry in test [2], in [3] and in test [7] was “inactive” in each case.

As to `COc1cc2c(Oc3ccc4[nH]c(C)cc4c3F)ncnc2cc1OCCCN1CCCC1`, the Potency is 24.3 µM (active) and 23.9 µM (active) in [1]; 13.2 µM (active) in test [4]; 18.6 µM (active) in [5]; 11.8 µM (active) in [6]; 16.6 µM (active) in [7]; 20.9 µM (active) in test [8]. Also, the Potency entry in [2] and in [3] was “inactive” in each case.

On to `CC1=C(C(=O)Nc2cc3cn[nH]c3cc2F)C(c2ccc(Cl)cc2F)N=C(c2ccnc(Cl)c2)N1` (configuration not stated), for which the activation in test [1] was -24.2% and 5.36%. Further, the Potency entry in test [2] and in test [3] was “inactive” throughout. The results for the Potency in [4] and in test [5] were 16.6 µM (active) and 5.9 µM (active), respectively.

In the case of `Cc1ccc(Nc2nccc(N(C)c3ccc4c(C)n(C)nc4c3)n2)cc1S(N)(=O)=O`, in test [1], the activation is 13% and -7.12% and -16.1%. The Potency entry in test [2] and in [3] was “inactive” in each case. In addition, the Potency in [4] was 16.6 µM (active); in test [5], 5.25 µM (active); in test [6] it was 6.61 µM (active); in test [7] it was 18.6 µM (active); in [8], 18.6 µM (active); in test [9], 18.6 µM (active).

`O=C([C@@H](Cc1cccc(C(F)(F)F)c1)NS(=O)(=O)c1cc(F)c2c(c1)CCNC2)N1CCCC1`: in test [1], the activation was -6.33%. Also, the Potency result in [2], in [3], in [7], in test [8] and in [9] was “inactive” throughout. For the same molecule, the values for the Potency in test [4] and in test [5] were 11.8 µM (active) and 20.9 µM (active), respectively.

Take `CCOc1cc2ncc(C#N)c(Nc3ccc(OCc4ccccn4)c(Cl)c3)c2cc1NC(=O)/C=C/CN(C)C`: the Potency in test [1] is 9.28 µM (active); in test [4], 5.9 µM (active); in [5], 2.09 µM (active); in test [6], 1.32 µM (active); in test [7] it was 3.72 µM (active); in [8], 5.25 µM (active). Besides, the Potency in test [9] was 5.25 µM (active). For the same molecule, the Potency entry in [2] and in test [3] was “inactive” throughout.
